In the library only some 3.3% were active in any assay of this set; here they are far more common.
FGF22 binding = FGF22 (human) thermal shift binding; recombinant FGF22 thermal shift, SYPRO orange fluorescence; percent of sucrose octasulfate shift, DMSO zero; Q9HCT0; AID 651658; activity (Tm shift, normalised), % at 9.99 µM; actives 1.5% (n = 340,000);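 active means mean Tm shift, scaled 0 neutral to 100 positive control, at about 1.3% or above, every replicate too, limit read from the data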
Target sequence (Q9HCT0 whole entry, looked up): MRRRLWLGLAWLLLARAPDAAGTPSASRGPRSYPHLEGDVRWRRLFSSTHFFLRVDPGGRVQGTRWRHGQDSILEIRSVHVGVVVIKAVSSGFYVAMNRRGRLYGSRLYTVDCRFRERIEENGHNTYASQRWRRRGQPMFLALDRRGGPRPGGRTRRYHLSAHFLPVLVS
INS-1E GSIS act = GLuc luminescence reporter in INS-1E cells, primary screen for activators of glucose-dependent secretion of insulin; INS-1E GLuc reporter insulin secretion, 2-3 h; activation, % at 16.6 µM; actives 0.61% (n = 370,000); AID 743287;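 active means lowest replicate activation of at least 40%, so every replicate reaches that level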;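 further: 0% = median of neutral control wells and 100% = median of IBMX positive control wells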
ERAP1 HTS inh = blocks human ERAP1 aminopeptidase activity. recombinant ERAP1, Leu-AMC fluorescence, 60 min. actives 0.15% (n = 340,000). AID 652197. inhibition, % at 10.7 µM. Q9NZ08;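 active means mean replicate inhibition of at least 30%, or all replicates individually reaching that 30% level; inactive means mean below 30% and not every replicate reaching it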;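 further: 0% = neutral control wells and 100% = L-leucinethiol positive control wells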
CASP6 VEID inh = inhibitors of human caspase-6; inhibition, % at 12.5 µM; purified caspase-6, Z-VEID-R110 cleavage fluorescence; P55212; AID 686996; actives 0.53% (n = 350,000);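 active means mean inhibition across replicates at least about 35%, with every replicate also reaching that limit, limit read from the data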;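 further: 0% = median of neutral control wells and 100% = no fluorescence left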
SIRT5 inh = sirtuin-5 (human) deacylase inhibition | Q9NXA8 | Purified SirT5, succinyl-peptide AMC, trypsin-coupled fluorescence | inhibition, % at 15 µM | actives 1.1% (n = 330,000) | AID 652115; in the data active means inhibition above about 15%
Target sequence (Q9NXA8 whole entry, looked up): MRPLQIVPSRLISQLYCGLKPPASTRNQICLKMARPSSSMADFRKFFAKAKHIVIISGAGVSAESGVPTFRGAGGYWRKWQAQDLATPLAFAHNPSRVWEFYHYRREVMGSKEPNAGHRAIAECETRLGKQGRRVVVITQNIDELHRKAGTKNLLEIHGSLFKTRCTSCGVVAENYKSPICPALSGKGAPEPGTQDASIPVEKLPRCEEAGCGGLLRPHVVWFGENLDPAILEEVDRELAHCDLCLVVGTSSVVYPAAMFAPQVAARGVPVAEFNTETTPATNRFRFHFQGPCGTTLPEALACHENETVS
* = called active by the depositor; . = no result shown; ! = not confirmed by another sample.

SMILES	FGF22 binding	INS-1E GSIS act	ERAP1 HTS inh	CASP6 VEID inh	SIRT5 inh
Cc1noc(C)c1S(=O)(=O)N(C)C[C@H]1Oc2ccc(NC(=O)CCN3CCOCC3)cc2CC(=O)N([C@@H](C)CO)C[C@H]1C	0	0	-1	-1	-3
Cc1cc(C)n2c(Nc3ccc4c(c3)OCCO4)c(-c3cc4ccccc4o3)nc2n1	0	31	0	-1	-5
O=C(Oc1cccc(-n2cnnn2)c1)c1ccccc1Cl	0	14	1	46*	-18
COc1cccc(Nc2nc(C(N)Cc3ccccc3)cs2)n1 (configuration not stated)	0	.	2	-1	.
COc1ccc(OC)c(NS(=O)(=O)c2ccc(NC(C)=O)cc2)c1	.	16	.	.	.
CCOC(=O)c1ccc(S(=O)(=O)N2CCC(C(=O)N3CCN(c4ccccc4OC)CC3)CC2)cc1	0	-4	1	48*	3
COc1ccc(S(=O)(=O)N(C)C[C@H]2OCCCC[C@H](C)Oc3ccc(NC(=O)Nc4ccc5c(c4)OCO5)cc3C(=O)N([C@H](C)CO)C[C@@H]2C)cc1	0	-2	-2	0	1
O=C(c1ccccc1F)N1CC(=O)N2[C@H](CO)[C@H](c3ccc(-c4ccccc4)cc3)[C@@H]2C1	.	-16	.	.	1
C[C@H]1CCCCO[C@H](CN(C)C(=O)Nc2ccccc2)[C@@H](C)CN([C@@H](C)CO)C(=O)c2cc(NS(=O)(=O)c3cccs3)ccc2O1	0	-37	0	0	2
CN1CCN(C(=O)C[C@H]2CC[C@H](NC(=O)Cc3ccccn3)[C@H](CO)O2)CC1	0	31	2	-9	1
Cn1c(=O)c(C(=O)CCl)c(N)n(Cc2ccccc2)c1=O	0	8	0	-2	4
CCC(=O)NCCCNc1nc2c(C)cccc2cc1C#N	43*	-10	3	6	-1
CC[n+]1c(C)sc2c3ccsc3ccc21	43*	-3	12	-1	2
CO[C@@H]1CN(C)C(=O)c2cc(NC(=O)C3CC3)ccc2OC[C@@H](C)N(C(=O)Nc2ccc(C(F)(F)F)cc2)C[C@H]1C	0	-32	-1	3	0
OC1(c2cccs2)CN(c2ccccc2)C2=[N+]1CCCC2 (configuration not stated)	43*	17	0	1	-2
CN(C)c1ccc2cc(S(=O)(=O)O)cc(O)c2c1	-1	14	8	78*	22*
COc1ccc(CNC(=O)C2CCN(S(=O)(=O)c3ccc4nc5c(c(C(=O)O)c4c3)CCCC5)CC2)cc1	0	1	-2	54*	1
N#C[C@@H]1[C@H](c2ccccc2C2=CCCC2)[C@@H](CO)N1C(=O)C1CCCC1	0	1	1	-1	-3
Cc1cc(C(=O)NNC(=O)/C=C/c2ccccc2Cl)c(C)o1	0	6	1	-7	2
COc1ccccc1NC(=O)N1CCCCN2[C@H](CO)[C@H](c3ccc(-c4cccc(F)c4)cc3)[C@@H]2C1	-1	-11	0	4	16*
CCC(C)NC(=O)C(Sc1ccccc1)c1ccccc1 (configuration not stated)	43*	1	2	-6	-2
C[C@H](c1ccccc1)N1C[C@@H](COCc2ccccc2)Oc2cccc(N3CCCCC3)c2S1(=O)=O	0	-31	-4	-2	-10
COc1cc(C(=O)Nc2nc3ccc(S(C)(=O)=O)cc3s2)cc(OC)c1C	0	7	.	3	14
O=c1ccc2ccc(O[C@@H]3O[C@H](CO)[C@@H](O)[C@H](O)[C@H]3O)c(O)c2o1	0	7	.	-2	.
O=C(NC1CCCCC1)C(c1ccccn1)N(C(=O)c1csnn1)C1CCCCC1 (configuration not stated)	.	-10	-1	-1	15*
SMILES	FGF22 binding	INS-1E GSIS act	ERAP1 HTS inh	CASP6 VEID inh	SIRT5 inh
CCCCNC(=O)C1c2ccccc2OCC(=O)N1CCCN1CCOCC1 (configuration not stated)	0	6	0	-8	-6
COc1ccc(CN2C[C@H](C)[C@@H](OC)CN(C)C(=O)c3ccc(NC(=O)c4nc5ccccc5s4)cc3OC[C@@H]2C)cc1	.	.	4	0	102*
COc1cccc(NC(=O)N[C@H]2C=C[C@@H](CC(=O)Nc3ccccc3)O[C@@H]2CO)c1	0	6	0	6	4
C[C@@H]1CN([C@@H](C)CO)C(=O)Cc2cc(NS(=O)(=O)c3ccccc3)ccc2O[C@H]1CN(C)S(=O)(=O)c1cccs1	1	-13	0	2	8
C[C@H](CO)N1C[C@H](C)[C@H](CN(C)Cc2ccc(-c3ccccc3)cc2)Oc2ccc(NC(=O)Cc3cn(C)c4ccccc34)cc2CC1=O	0	7	-3	-1	11
COc1ccccc1NC(=O)COC(=O)c1cc2c(s1)CCC2	0	18	1	64*	-1
CCN1CCN(c2ncnc3c2cnn3-c2ccc(Cl)cc2)CC1	0	.	3	38*	0
Cc1ccc(-c2cnc3c(c2)C(=O)N([C@H](C)CO)C[C@H](C)[C@@H](CN(C)Cc2ccccc2F)O3)cc1	0	-21	-5	4	13*!
Cc1oc(-c2ccccc2Cl)nc1CN1CCCC1c1ccc(F)cc1 (configuration not stated)	0	-15	0	-4	-1
C[C@H]1CN([C@@H](C)CO)C(=O)c2c(c3ccccc3n2C)-c2ccccc2CO[C@@H]1CN(C)Cc1ccc2c(c1)OCO2	.	-3	-1	4	19*
Cn1ccnc1SC(C(=O)O)c1ccccc1 (configuration not stated)	0	0	2	-1	102*
COc1ccc(/C(=C/c2ccc(OC(F)F)c(OC)c2)C(=O)O)cc1OC	.	75*	.	.	.
O=C1CS/C(=N/N=C/c2ccccc2)N1c1ccc(O)cc1	0	-14	-2	-1	2
O=[N+]([O-])c1c(Nc2ccc(O)cc2)cc(Cl)c2nonc12	0	122	42*	15	17*
COc1ccc(NC(=O)Nc2ccc3c(c2)C(=O)N([C@@H](C)CO)C[C@H](C)[C@H](CN(C)Cc2ccc(Cl)c(Cl)c2)O3)cc1	0	-13	1	0	19*
CC(C)[C@@H]1COCn2nncc2CC[C@H](Cc2ccc(-c3ccccc3)cc2)C(=O)N1	.	7	.	.	.
C[C@H]1CN([C@@H](C)CO)C(=O)c2c(c3ccccc3n2C)-c2ccccc2CO[C@@H]1CN(C)C(=O)CCC(F)(F)F	0	-5	2	-1	4
C=CCn1c(SCC(=O)Nc2ccc(-c3nc4ccc(C)cc4s3)cc2)nnc1-c1ccccc1	.	122*	.	.	.
CC(C)OC(=O)CC1C(=O)NCCN1C(=S)NC(=O)c1ccccc1Cl (configuration not stated)	44*	0	-2	2	-1
COC1=C(Nc2ccccc2)C(=O)C(OC)=C(Nc2ccccc2)C1=O	44*	.	5	5	.
O=C(c1cc(-c2ccc(Cl)cc2Cl)on1)N1CCCCCC1	0	12	-2	2	-1

Screens deposited in PubChem BioAssay by Broad Institute.
